Screening data from PubChem BioAssay.
Most compounds without a hit are left out; they make up all but 9% or so of the library.
HPGD inh: blocks human HPGD enzyme activity; purified HPGD, NADH fluorescence kinetic, PGE2 substrate; Potency, µM, without a hit: at the top dose activity change, negative = inhibition, hits mostly inhibitors; actives 4.3% (n = 150,000); AID 894; active = well fitted inhibition curve with a large enough effect, not every such curve was filed as active; inconclusive = small, poorly fitted or top-dose-only effect, or another doubt; inactive = no such curve, though single readings can be large or run the other way
Target sequence (P15428 whole entry, looked up): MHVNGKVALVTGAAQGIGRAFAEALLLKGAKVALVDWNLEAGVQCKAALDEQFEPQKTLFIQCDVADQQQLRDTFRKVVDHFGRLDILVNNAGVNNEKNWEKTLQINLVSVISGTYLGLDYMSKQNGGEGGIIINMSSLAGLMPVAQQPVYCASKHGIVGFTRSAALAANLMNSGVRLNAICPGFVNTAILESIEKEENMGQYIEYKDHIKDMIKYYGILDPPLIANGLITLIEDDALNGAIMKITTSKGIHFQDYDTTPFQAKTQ
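20 nM HPGD preincubated 15 min at room temperature with compound in 50 mM Tris-HCl pH 8, 0.01% Tween 20. Started with 1 mM NAD+ and 30 uM prostaglandin E2; NADH fluorescence (360/450 nm) read 5 times over 30-s intervals, last minus first.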
ALDH1A1 inh: blocks purified human ALDH1A1 activity. P00352. Purified ALDH1A1, NADH fluorescence, propionaldehyde substrate. Potency, µM (doses to about 75.3 µM), inactives show at the highest dose activity, negative = inhibition, most hits filed as inhibitors. actives 7.3% (n = 220,000). AID 1030; active = well fitted inhibition curve with a large enough effect, not every such curve was filed as active; inconclusive = small, poorly fitted or top-dose-only effect, or another doubt; inactive = no such curve, though single readings can be large or run the other way;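 also: plate controls were no enzyme wells and a reference inhibitor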
Lamin A splicing: modulators of lamin A splicing | HeLa LMNA splicing GFP/RFP minigene ratio, 48 h | Potency, µM (top dose mostly 46.1 µM), for the others: at the top dose ratio change, negative = inhibition, actives largely listed as inhibitors | actives 0.01% (n = 200,000); active = well fitted inhibition curve with a large enough effect in the signal ratio, with a control signal flat, not every such curve was filed as active; inconclusive = small, poorly fitted or top-dose-only effect, or effect the other way, or a change in a side signal; the % refers to the signal ratio
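Read-out is the ratio of GFP to DsRed2 object intensity, acquired by 488 nm laser-scanning cytometry on HeLa lamin A-EGFP minigene reporter cells. Compound incubation 48 hrs at 37 °C in Opti-MEM with 2% FBS; DMSO 0.5% final.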
IMPase Li cell: IMPase inhibition in cells with lithium potentiation; CHO-M1 cells, IP1 TR-FRET (IP-One), carbachol + lithium; Potency, µM (series often up to 59.4 µM), inactives show at the top dose activity, negative = IMPase inhibition, hits mostly inhibitors; actives 0.35% (n = 210,000); AID 1457;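 also: IP1 builds up when IMPase is blocked and the TR-FRET signal falls; plate controls were basal vehicle for no effect and high inhibitor control for full effect; nearly all actives have a fitted effect of over 50% in size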
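IP1 accumulation measured by competitive TR-FRET in lysed CHO-M1 cells after 30 min compound exposure at 37C, with a small lithium addition to potentiate weak responses. Hill-equation AC50 from ratio and donor-channel data.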
KinaseGlo FLuc: blocks Kinase-Glo luciferase, a counter-screen artifact; Q27757; Kinase-Glo luciferase, ATP luminescence, 8 min; Potency, µM (doses to about 38.3 µM), for the others: at the top dose activity change, negative = inhibition, usual class: inhibitors; actives 0.28% (n = 200,000); AID 1379; also: nearly all actives have a fitted effect of over 60% in size
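Inhibition of Kinase-Glo luciferase light generation was assessed at 10 uM ATP in pH 7.2 imidazole buffer, with luminescence measured after eight minutes at ambient temperature.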
An asterisk follows results filed as active; [ ] = dose if it differs, or a comment. Unless noted, calls follow the shape of the dose curve; as a rule, active = well fitted curve in the direction sought with a large enough effect; inconclusive = small, poorly fitted or top-dose-only effect, or another doubt; inactive = no such curve, though single readings can be large; an effect the other way counts as inactive or inconclusive. Unless noted, % is scaled to controls: 0 for no effect and ±100 for the full control effect; potency is read from the fitted curve at half-maximal effect.

COc1ccc(OC)c(C2C(C(=O)c3cc4ccccc4o3)=C(O)C(=O)N2c2cc(C)on2)c1 (stereo not drawn) was read as HPGD inh -11%, ALDH1A1 inh inconclusive, Lamin A splicing inconclusive, IMPase Li cell 11µM* and KinaseGlo FLuc 0%.
Screening BrC/C=C/CBr returned HPGD inh -2%, ALDH1A1 inh 25µM* and IMPase Li cell 11%.
Screening CCc1cc(=O)oc2cc(C)cc(OC(=O)c3ccco3)c12 returned HPGD inh 0%, ALDH1A1 inh 10µM*, Lamin A splicing -16%, IMPase Li cell -14%[38.3 µM] and KinaseGlo FLuc 4%.
For O=C(CN1CCOCC1)Nc1scc(-c2ccccc2)c1C(=O)N1CCOCC1 the results were HPGD inh -11%, ALDH1A1 inh -27%, Lamin A splicing 14%, IMPase Li cell 7%[38.3 µM] and KinaseGlo FLuc -1%.
Screening CC(C)CNC(=O)CC(=O)N/N=C/c1ccc(F)cc1 returned HPGD inh -11%, ALDH1A1 inh 2%, Lamin A splicing 3%, IMPase Li cell -5% and KinaseGlo FLuc 14%.
Screening Cc1cccc(C)c1NC(=O)CSc1ncnc2nc[nH]c12 returned HPGD inh -11%, ALDH1A1 inh 6%, Lamin A splicing -8%, IMPase Li cell 0% and KinaseGlo FLuc 0%.
Screening C=CCOC(=O)C1=C[C@H](C2CC2)[C@@H](CCCO)[C@H](OCC)O1 returned ALDH1A1 inh 28µM* and IMPase Li cell 0%.
CCN1/C(=C2\SC(=S)N(Cc3ccccc3)C2=O)Sc2ccccc21 was read as HPGD inh -15%, ALDH1A1 inh -1%, Lamin A splicing -9%, IMPase Li cell 3% and KinaseGlo FLuc -1%.
CS(=O)(=O)c1ccc(C2=C(c3ccccc3)C(=O)OC2)cc1 was read as HPGD inh 15%, ALDH1A1 inh 2.8µM*, Lamin A splicing -11%, IMPase Li cell inconclusive and KinaseGlo FLuc -5%.
For CCOC(=O)c1sc(C)c2c1NC(c1ccc(Cl)cc1)NC2=O (stereo not drawn) the results were HPGD inh inconclusive, ALDH1A1 inh 3%, Lamin A splicing inconclusive, IMPase Li cell inconclusive and KinaseGlo FLuc 1%.
`CCC(=O)NCCc1nc2cc(NC(=O)c3cccc(Br)c3)ccc2n1C` gave Lamin A splicing -9%[46 µM].
`Cn1cccc1/C=N/NC(=O)c1sc2ccccc2c1Cl` gave HPGD inh -10%, ALDH1A1 inh inconclusive, Lamin A splicing -5%, IMPase Li cell -14%[38.3 µM] and KinaseGlo FLuc -4%.
For Cc1oc2cc(O)cc(C)c2c(=O)c1-c1cnn(-c2ccccc2)c1 the results were HPGD inh inconclusive, ALDH1A1 inh inconclusive, Lamin A splicing 13%, IMPase Li cell 16%[38.3 µM] and KinaseGlo FLuc 1%.
Screening O=C(Nc1cccc(Cl)c1)Nc1cc(S(=O)(=O)N2CCOCC2)ccc1N1CCCC1 returned HPGD inh inconclusive, ALDH1A1 inh inconclusive, Lamin A splicing inconclusive, IMPase Li cell 6% and KinaseGlo FLuc 2%.
For O=C(/C=C\c1ccco1)c1ccc(NC(=O)c2ccco2)cc1 the results were ALDH1A1 inh inconclusive, Lamin A splicing inconclusive, IMPase Li cell 8% and KinaseGlo FLuc -6%.
`CCOC(=O)c1c(N)sc(-c2ccccc2)c1C` gave HPGD inh inconclusive, ALDH1A1 inh inconclusive, Lamin A splicing -2%, IMPase Li cell 1% and KinaseGlo FLuc -2%.
Screening C=CCNc1nc2c3ccccc3n(C(C)=O)c2s1 returned HPGD inh -3%, ALDH1A1 inh 28µM*, Lamin A splicing 8%, IMPase Li cell 6%[38.3 µM] and KinaseGlo FLuc -3%.
`CCCN(C(=O)Cn1ncc2c(=O)oc3ccccc3c21)c1cccc(C)c1` gave HPGD inh 3%, ALDH1A1 inh 11µM*, Lamin A splicing -2%, IMPase Li cell -9%[38.3 µM] and KinaseGlo FLuc -5%.
For Cc1c(N=C2C=C(Br)C(=O)C(Br)=C2)c(=O)n(-c2ccccc2)n1C the results were ALDH1A1 inh 10µM*, IMPase Li cell 6% and KinaseGlo FLuc inconclusive.
